From PubChem
NOD2 RIPK2 PPI – inhibitors of human NOD2-RIPK2 interaction. O43353. CHO BLA complementation NOD2-RIPK2, CCF4 ratio. inhibition, % at 4.98 µM. actives 0.38% (n = 360,000); in the data active = inhibition above about 21%
Target sequence (O43353 whole entry, looked up): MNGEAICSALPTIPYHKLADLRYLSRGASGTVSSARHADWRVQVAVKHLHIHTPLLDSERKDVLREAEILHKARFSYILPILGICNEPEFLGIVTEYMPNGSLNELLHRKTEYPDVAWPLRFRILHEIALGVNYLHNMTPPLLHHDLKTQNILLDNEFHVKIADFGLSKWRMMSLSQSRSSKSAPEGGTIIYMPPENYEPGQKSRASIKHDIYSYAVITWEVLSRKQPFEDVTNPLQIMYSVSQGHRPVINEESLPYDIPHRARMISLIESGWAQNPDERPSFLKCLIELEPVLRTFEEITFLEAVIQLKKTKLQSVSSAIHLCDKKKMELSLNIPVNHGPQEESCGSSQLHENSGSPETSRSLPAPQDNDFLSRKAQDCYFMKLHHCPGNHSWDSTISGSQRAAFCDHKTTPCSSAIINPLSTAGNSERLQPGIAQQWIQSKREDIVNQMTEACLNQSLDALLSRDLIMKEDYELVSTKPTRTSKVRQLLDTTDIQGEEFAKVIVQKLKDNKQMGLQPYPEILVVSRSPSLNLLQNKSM
TLR4-MyD88 BLA – inhibitors of human TLR4-MyD88 binding; O00206+Q99836; inhibition, % at 8.4 µM; actives 0.18% (n = 200,000); AID 861; HeLa CL3-4 TLR4/MyD88 BLA complementation, FRET ratio; in the data active = inhibition above about 25%
HSF-1 act – increases HSF-1 driven luciferase reporter signal | NIH3T3-HGL HSF-1 luciferase reporter, MG132, 8 h; 100% = twice DMSO control signal | activation, % at 9 µM | actives 1.7% (n = 300,000) | AID 504408;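 active = mean replicate activation of at least 50% with a set share of replicates each reaching 50%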
HSF1 inh – HSF1 inhibition; NIH3T3-HGL HSE-luciferase, MG132-induced, luminescence 8 h; active compounds read low; activity change, negative = inhibition, % at 7.5 µM (by protocol); actives 0.77% (n = 300,000); AID 2098;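 active = more than half of replicate wells show activity change below -50%, luminescence cut by over half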;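 note: luciferase reports HSF-1 transcriptional activity via heat shock element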
TLR9-MyD88 block – inhibitors of human TLR9-MyD88 binding. Q9NR96+Q99836. CHO BLA complementation TLR9-MyD88, CCF4 FRET ratio. inhibition, % at 4.98 µM. actives 0.21% (n = 340,000). AID 504734;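 active = inhibition above the mean over all tested compounds plus 3 SD, cut at about 21% in these data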
Large screens that a line does not name were inactive. This is a sample that favours compounds with a hit; in the whole collection about 2.4% have one here.

CC(C)N(C(=O)[C@H]1C[C@H](CC(=O)NCCCn2ccnc2)C(=O)N2CCc3c([nH]c4cc(CCC(=O)N(C)C)ccc34)[C@]12C)C(C)C	none (no result: TLR4-MyD88 BLA, HSF-1 act, HSF1 inh)
CC(=O)Oc1ccc(OC(C)=O)c(SCCCCCCl)c1	HSF1 inh -96
c1ccc2c(c1)Cc1cc(CN3CCOCC3)ccc1-2	HSF-1 act 56
NS(=O)(=O)c1cccc(NC(=O)CSc2nnc(-c3ccncc3)n2C2CC2)c1	none (no result: TLR4-MyD88 BLA, HSF-1 act, HSF1 inh)
O=C(NCCN1CCOCC1)c1cc2ccccc2o1	HSF-1 act 61
O=[N+]([O-])c1ccc(O)c2ncccc12	HSF1 inh -54.8
CCC(=O)N(c1nnc(SCC(=O)Nc2ccccc2Cl)s1)C1CC1	none (no result: TLR4-MyD88 BLA, HSF-1 act, HSF1 inh)
CN1CCN(C(c2ccc(Cl)cc2)c2cc(Cl)c3cccnc3c2O)CC1 (stereo not drawn)	HSF-1 act 79 (no result: TLR4-MyD88 BLA)
O=C(NCc1cccnc1)c1cc(C2CCCCN2C(=O)c2cccs2)on1 (stereo not drawn)	none (no result: TLR4-MyD88 BLA, HSF-1 act, HSF1 inh, TLR9-MyD88 block)
CCOC(=O)CCc1ccc(NC(=O)/C=C/c2ccc([N+](=O)[O-])o2)cc1	none (no result: TLR4-MyD88 BLA)
CCCNC(=O)N1C[C@H](O)COC[C@@H]2O[C@@H](CC(=O)NCCCN3CCOCC3)CC[C@H]21	none (no result: TLR4-MyD88 BLA, HSF-1 act, HSF1 inh, TLR9-MyD88 block)
CC1Cc2ccccc2N1C(=O)C12CCC(C)(C(=O)C1)C2(C)C (stereo not drawn)	HSF1 inh -63
CCCCCc1cc(O)c2c(C)cc(=O)oc2c1	none
Cc1noc(C)c1S(=O)(=O)N(CC(=O)N1CCc2ccccc21)c1ccc(C(C)C)cc1	none
CCN(CC(=O)Nc1c(F)cccc1F)C(=O)CCc1nc2cc(S(=O)(=O)N3CCOCC3)ccc2n1C	none (no result: TLR4-MyD88 BLA)
Cc1c(NC(=O)CSc2nnc3c4ccccc4n(CCc4ccccc4)c3n2)c(=O)n(-c2ccccc2)n1C	HSF-1 act 87.8
COc1cc(NS(=O)(=O)c2ccc(NC(=S)NC(=O)/C=C/c3ccc(OC)c(OC)c3)cc2)ncn1	HSF1 inh -55.0
COc1ccc(NC(=S)Nc2ccccc2)cn1	none
CC(=O)Oc1cccc(C(=O)Nc2ccc3c(c2)C(=O)N(CC2CCCO2)C3=O)c1 (stereo not drawn)	HSF-1 act 72 (no result: TLR4-MyD88 BLA)
Cc1ccc(C(=O)OCC(=O)NCCNC(=O)COC(=O)c2ccc(C)s2)s1	none (no result: TLR4-MyD88 BLA)
CC(C(=O)NCCCn1ccnc1)(c1ccccc1)c1ccccc1	none (no result: TLR4-MyD88 BLA)
COc1ccc(CNC(=S)Nc2ccc(F)c(Cl)c2)cc1	HSF-1 act 73.4
CC(=O)NCCc1nc2ccccc2n1CCCCOc1ccccc1	HSF-1 act 54 (no result: TLR4-MyD88 BLA)
Cc1cccc2c1cnn2C(=O)Nc1ccccc1Br	none (no result: TLR4-MyD88 BLA)
CC(=O)OCC(=O)[C@@]1(O)[C@H](C)C[C@H]2[C@@H]3CCC4=CC(=O)C=C[C@]4(C)[C@@]3(F)[C@@H](O)C[C@@]21C	none
O=C(CCC1CCCCC1=O)c1ccccc1 (stereo not drawn)	none
CC(C)C(C(=O)NCc1ccco1)N(CC1CCCO1)C(=O)CNS(=O)(=O)c1ccccc1 (stereo not drawn)	none
Cc1cc2nc(-c3ccc(SCC(=O)Nc4nccs4)nc3)[nH]c2cc1C	none (no result: HSF-1 act, HSF1 inh)
Cc1cc(NC(=O)Cn2c(=O)oc3ccccc32)no1	none (no result: TLR4-MyD88 BLA, HSF-1 act, HSF1 inh)
Cc1nc(SCC(=O)c2ccccc2)c(C#N)c(-c2ccco2)c1C(=O)NCc1ccco1	HSF-1 act 76
COc1cccc(C2C=C(c3cccs3)Nc3ncnn32)c1OC (stereo not drawn)	NOD2 RIPK2 PPI 48.4, TLR9-MyD88 block 44.6
CCCCN(Cc1cc2cc(OC)ccc2[nH]c1=O)C(=O)c1ccco1	HSF-1 act 77
CC1CC1C(=O)Nc1ccc(S(=O)(=O)N2CCCCC2)cc1 (stereo not drawn)	none (no result: TLR4-MyD88 BLA, HSF-1 act, HSF1 inh)
O=C(NCc1ccncc1)c1ccc(Cl)c(S(=O)(=O)N2CCOCC2)c1	HSF1 inh -76
O=C(Cc1ccccc1F)Nc1ccc(S(=O)(=O)N2CCCCC2)cc1	HSF1 inh -64.9 (no result: TLR4-MyD88 BLA)
O=C1/C(=C\c2ccc(Br)o2)Cc2ccccc21	HSF-1 act 59
CC12CCC(O)CC1=CCC1C2CCC2(C)c3[nH]ncc3CC12 (stereo not drawn)	none (no result: TLR4-MyD88 BLA, HSF-1 act, HSF1 inh)
CC1CC(=O)Nc2ccc([N+](=O)[O-])cc2N1C (stereo not drawn)	none
O=C(NCC(c1cccs1)N1CCOCC1)c1cc(S(=O)(=O)N2CCOCC2)ccc1F (stereo not drawn)	none (no result: TLR4-MyD88 BLA)
COC(=O)C1=NNC2C(=O)N(c3ccc(C)cc3)C(=O)C12 (stereo not drawn)	none
O=C1CC(c2ccc(Cl)cc2)n2nc(NS(=O)(=O)c3ccc(F)cc3)nc2N1 (stereo not drawn)	HSF-1 act 64
O=C(/C=C/c1ccc(Br)o1)Nc1nccs1	HSF-1 act 83
CCOC(=O)c1sc(NC(=O)Nc2ccccc2)cc1C	HSF-1 act 82
O=C(CSc1cccc[n+]1[O-])c1cc(Cl)ccc1Cl	HSF-1 act 170
NC(=O)c1ccc(NC(=O)CNC(=O)c2sc3ccccc3c2Cl)cc1	none (no result: TLR4-MyD88 BLA, HSF-1 act, HSF1 inh)
COc1cc2cncc(Cc3ccc(Cl)cc3)c2cc1OC	none (no result: TLR4-MyD88 BLA, HSF-1 act, HSF1 inh)
CCc1cccc(NC(=O)C2CCCN(S(=O)(=O)c3cccs3)C2)c1 (stereo not drawn)	HSF1 inh -73 (no result: TLR4-MyD88 BLA)
CCCCc1cc(O)c(CCCC)c(O)c1	HSF-1 act 182
CCN1CCN(C(=O)CCc2nnc(CCc3ccc(OC)cc3)o2)[C@@H](C)C1=O	none (no result: TLR4-MyD88 BLA)
COc1ccc(-n2ncc3c(N4CCCCC4)ncnc32)cc1	HSF1 inh -81.0
CNC(=S)N/N=C/c1ccc(-c2cccc(C(=O)O)c2)o1	HSF1 inh -60 (no result: TLR4-MyD88 BLA)
COc1ccc(NC(=O)C2CC2)cc1-n1cnnn1	HSF1 inh -71.8
NS(=O)(=O)c1ccc(CNC(=S)Nc2ccc(F)c(Cl)c2)cc1	none
COC(=O)[C@]1(C)N[C@H](CN(C)C(=O)c2ccc(F)cc2)[C@@H]2C(=O)N(C)C(=O)[C@@H]21	none (no result: TLR4-MyD88 BLA, HSF-1 act, HSF1 inh)
Cc1c(C(=O)Nc2ccccc2)sc2nc(-c3ccccc3)cn12	HSF-1 act 54.7
Cc1c(Cl)cccc1NC(=O)Nc1cnccn1	HSF1 inh -64 (no result: TLR4-MyD88 BLA)
CCCc1cc(=O)oc2c3c(cc(OCC(=O)N[C@@H](C)C(=O)O)c12)OC(C)(C)CC3	HSF-1 act 67 (no result: TLR4-MyD88 BLA)
C[C@@H]1CC[C@]2(C(=O)O[C@@H]3O[C@H](CO)[C@@H](O)[C@H](O)[C@H]3O)CC[C@]3(C)C(=CCC4[C@@]5(C)CC[C@H](O[C@@H]6OC[C@H](O)[C@H](O[C@@H]7O[C@H](CO)[C@@H](O)[C@H](O)[C@H]7O)[C@H]6O)C(C)(C)C5CC[C@]43C)C2[C@]1(C)O (stereo partly drawn)	none (no result: TLR4-MyD88 BLA, HSF-1 act, HSF1 inh)
O=C(Cc1ccccc1[N+](=O)[O-])NCc1ccc(Cl)cc1Cl	HSF-1 act 81
Cc1cc(=O)[nH]c(SCC(=O)c2ccc(F)c(C)c2)n1	none (no result: TLR4-MyD88 BLA)
Cc1ccc(NC(=O)COC(=O)C2CCC2)cc1S(=O)(=O)N1CCOCC1	none (no result: TLR4-MyD88 BLA, HSF-1 act, HSF1 inh)
CC(=O)Oc1c(C)cc(Cl)cc1C(=O)Nc1ccc([N+](=O)[O-])cc1Cl	HSF-1 act 56
CCc1ccc(C(=O)/C=C/c2ccc([N+](=O)[O-])o2)cc1	HSF-1 act 154.6
Cn1nnnc1Sc1ncnc2scc(-c3ccc(F)cc3)c12	HSF-1 act 62
CCCCNc1c(-c2ccc(-c3ccc(OC)cc3)c(OC)c2)nc2ccccn12	none (no result: TLR4-MyD88 BLA, HSF-1 act, HSF1 inh)
CCOC(=O)c1ccc(N(CC(=O)NC2CCCCC2)C(=O)CNC(=O)c2ccco2)cc1	none (no result: TLR4-MyD88 BLA)
